Experiments:
[1] = test system: P. berghei liver stage (PbLuc); set-up: species or system HepG2-A16-CD81; P. berghei luciferase sporozoite infection of hepatocytes, liver stage luminescence; details: inhibitor; for PbLuc primary screen (10uM): inhibition % (n=1): 48 h
[2] = test system: HepG2-A16-CD81 hepatocytes; set-up: Uninfected hepatocyte viability, CellTiter-Glo luminescence; details: cytotoxicity primary screen, inhibitor

Row | Compound | PbLuc primary screen (10uM): inhibition % (n=1) [1] [%] | PbLuc primary screen (2uM): inhibition % (n=1) [1] [%] | HepG2 toxicity primary screen (10uM): inhibition % (n=1) [2] [%]
1 | Cc1ncc(CN2CCc3c([nH]c4cc(C5CC5)nn4c3=O)C2)n1C [DDD01058398] | 47.1 | 42.53 | 6.62
2 | CCc1cc(=O)n2nc(C3CCN(C(=O)c4ccncc4)CC3)cc2[nH]1 [DDD01057177] | 32.85 | -9.67 | 3.51
3 | Cc1ncsc1C(=O)N1CCCCC1c1cc2[nH]c(C)c(C)c(=O)n2n1 (stereo not drawn) [DDD01059037] | -26.2 | 11.32 | -8.94
4 | Cc1[nH]n(C2CCS(=O)(=O)C2)c(=O)c1CCc1ccccc1 (stereo not drawn) [DDD01026977] | 5.33 | -33.83 | -50.25
5 | Cc1[nH]n(C2CCCC2)c2nc(C(C)(C)CN3CCN(C)CC3)nc1-2 [DDD01248613] | 49.4 | 34.18 | -6.61
6 | CCc1cc(=O)n2nc(C3CCN(C(=O)c4ccccn4)CC3)cc2[nH]1 [DDD01057364] | -2.695 | 26.22 | 2.29
7 | CN(Cc1ccc(F)c(F)c1)C(=O)CCC1=NC(=C2N=CN=N2)NO1 [DDD01062114] | 55.4 | 6.397 | -43.56
8 | Cc1ccc(CN2CCc3c([nH]c4cc(C5CC5)nn4c3=O)C2)s1 [DDD01058491] | 44.3 | 31.81 | -3.69
9 | Cc1ccccc1CN(C)C(=O)CCC1=NC(=C2N=CN=N2)NO1 [DDD01062116] | 13.7 | 27.4706 | -42.09
10 | Cc1cc(=O)n(-c2ccc3nnc(C)n3n2)[nH]1 [DDD01038570] | 6.83 | 18.99 | 9.24
11 | COc1cccc(F)c1-c1nc2c(C3CC3)[nH]n(C)c-2n1 [DDD01246655] | -18.5 | 21.14 | 0.271
12 | CCc1ccc(NC(=O)Nc2c(O)c3ccccc3oc2=O)cc1 [DDD01037337] | -11.4 | 49.69 | 5.95
13 | Cc1[nH]n(-c2ccccc2)c2nc(C(C)(C)CN3CCN(C)CC3)nc1-2 [DDD01252143] | 8.08 | 38.49 | -2.13
14 | CCc1ccc(C(C)NC(=O)CCC2=NC(=C3N=CN=N3)NO2)cc1 (stereo not drawn) [DDD01068289] | 38.8 | -21.47 | -1.98
15 | Cc1[nH]n(C2CCS(=O)(=O)C2)c(=O)c1Cc1ccccc1 (stereo not drawn) [DDD01026976] | 36.9 | -17.38 | -44.6
16 | COc1cccc(C2=NN=CC2=C2NC(CN3CCCC3)=NO2)c1 [DDD01247208] | 34 | 45.82 | -23.2
17 | Cc1nc(=O)cc(CCNC(=O)CC[C@@H]2CCCN3CCCC[C@H]23)[nH]1 [DDD01256003] | 44.8 | 42.6913 | 0.956
18 | CCc1nc(CN(C)C2CCN(CCn3cc(C#N)cn3)C2)no1 (stereo not drawn) [DDD01304196] | 41.4 | -38.96 | -6.12
19 | COc1cc(F)ccc1-c1nc2c(C3CC3)[nH]n(C)c-2n1 [DDD01248843] | -24.9 | -27.89 | -1.72
20 | COc1cc2c(cc1-c1nc3c[nH]n(C(C)C(C)C)c-3n1)OCO2 (stereo not drawn) [DDD01255421] | 31.9 | 7.665 | 8.61
21 | CCc1nn2c(N)c(C#N)nnc2c1-c1ccc(OC)cc1 [DDD01035159] | 22.9 | 19.08 | -3.73

Source: publication PMC7155171, “Probing the Open Global Health Chemical Diversity Library for Multistage-Active Starting Points for Next-Generation Antimalarials” (ACS Infectious Diseases, 2020)
